Some test systems named below: NCI-H23 lung; NCI-H226 lung; NCI-H322M lung; HOP-62 NSCLC; NCI-H460 lung; HOP-92 NSCLC; NCI-H522 lung; A549/ATCC NSCLC; 786-0 renal; COLO 205 colon.
What all share (assay): NCI-60 one-dose screen, 48 h (100 = growth as untreated, 0 = no growth, -100 = all killed)
Common to all, as to details: 10 µM unless noted

Compounds without any hit were thinned out: in the full panel of roughly 83,000, 20% have a hit.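 Cells were grown in 96-well plates and exposed to the test compound at a single concentration for 48 hours; results are reported as percent growth, with values below 10 considered active.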 Values without a mark were called inactive. Calls of active or inactive are those of the source.

Turning to `CCCCCCCCCCCCCC[N+](C)(C)CCCCCCCCCCCCCC`, the growth in the experiment on NCI-H23 lung is 70.3%; with NCI-H226 lung, 72.9%; in the experiment on NCI-H322M lung it was 98.7%; with HOP-62 NSCLC, 86.2%; in the experiment with NCI-H460 lung, 74.3%; in the experiment with HOP-92 NSCLC it was 8.4% (active). The growth in the experiment on NCI-H522 lung is 47.3%; with A549/ATCC NSCLC it was 55.3%; in the experiment with 786-0 renal it was 63.4%; in the experiment with COLO 205 colon, 66%.
Consider `C#CC[C@@H]1C[C@]2(C)[C@H]3CC[C@@H]4[C@H]5C(C(=C)C)CC[C@]5(C(=O)NCCCCCCCCN)CC[C@@]4(C)[C@]3(C)CC[C@H]2C(C)(C)[C@H]1OC(C)=O` (stereo not given in full), for which the growth in the experiment with NCI-H23 lung was 97.3%; in the experiment with NCI-H226 lung, 95.6%; in the experiment on NCI-H322M lung it was 101%; in the experiment on HOP-62 NSCLC, 103%; with NCI-H460 lung, 16.3%; in the experiment with HOP-92 NSCLC, 70.6%. Further, the growth in the experiment on NCI-H522 lung was 88.1%; in the experiment on A549/ATCC NSCLC it was 93.3%; in the experiment on 786-0 renal it was 85.1%; in the experiment with COLO 205 colon it was 86%.
Take `O=C(O)Cn1ccc2ccccc21`: the growth is 100% in the experiment on NCI-H23 lung; 110% in the experiment with NCI-H226 lung; 100% with NCI-H322M lung; 79.9% with HOP-62 NSCLC; 103% with NCI-H460 lung; 88.2% with HOP-92 NSCLC. Also, the growth is 77.7% in the experiment with NCI-H522 lung, 99.4% in the experiment with A549/ATCC NSCLC, 101% with 786-0 renal and 153% in the experiment on COLO 205 colon.
Take `CN1CCN(Cc2ccc(NC(=O)c3ccc(C#N)c(C#Cc4cnc(N)c5ncccc45)c3)cc2C(F)(F)F)CC1`: the growth with NCI-H23 lung was 96.8%; in the experiment with NCI-H226 lung it was 59.4%; with NCI-H322M lung, 96.7%; in the experiment on HOP-62 NSCLC, 87.2%; in the experiment on NCI-H460 lung, 21.7%; with HOP-92 NSCLC it was 81.9%. The growth with NCI-H522 lung is 98.4%; in the experiment on A549/ATCC NSCLC, 90.6%; in the experiment on 786-0 renal, -80.3% (active); in the experiment with COLO 205 colon it was 77.7%.
Take `CCc1oc2ccccc2c1C(=O)c1cc(I)c(O)c(I)c1`: the growth is 58.5% in the experiment with NCI-H23 lung; 74.8% with NCI-H226 lung; 98.3% in the experiment on NCI-H322M lung; 108% in the experiment with HOP-62 NSCLC; 21.6% with NCI-H460 lung; 53.2% with HOP-92 NSCLC. Further, the growth with NCI-H522 lung was 30%; in the experiment with A549/ATCC NSCLC, 40.3%; with 786-0 renal it was 62%; in the experiment with COLO 205 colon, 104%.
On to `CCCc1n(Cc2ccc3ccccc3n2)cc[n+]1Cc1ccc2ccccc2c1`, for which the growth is -11.6% (active) with NCI-H23 lung; 12.3% in the experiment with NCI-H226 lung; 25.7% with NCI-H322M lung; 8.38% (active) with HOP-62 NSCLC; 7.73% (active) in the experiment with NCI-H460 lung; -18.6% (active) in the experiment on HOP-92 NSCLC. The growth with NCI-H522 lung was -0.784% (active); with A549/ATCC NSCLC, 39.1%; in the experiment on 786-0 renal it was 34.7%; in the experiment on COLO 205 colon, -50% (active).
Take `C=CCN(CCOC(=O)c1ccc([N+](=O)[O-])cc1)CCOC(=O)c1ccc([N+](=O)[O-])cc1`: the growth with NCI-H23 lung is 106%; with NCI-H226 lung, 94.9%; with NCI-H322M lung, 91.1%; in the experiment on HOP-62 NSCLC, 91.9%; in the experiment on NCI-H460 lung, 115%; in the experiment with HOP-92 NSCLC, 87.1%. Besides, the growth was 95.3% in the experiment on NCI-H522 lung, 102% with A549/ATCC NSCLC, 103% in the experiment on 786-0 renal and 112% with COLO 205 colon.
`CCCCC(CCc1ccccn1)C(=O)c1ccccc1` (stereo not given): the growth is 98.8% in the experiment on NCI-H23 lung; 118% in the experiment with NCI-H226 lung; 103% with NCI-H322M lung; 106% in the experiment with HOP-62 NSCLC; 112% in the experiment on NCI-H460 lung; 94.9% in the experiment with HOP-92 NSCLC. Also, the growth with NCI-H522 lung is 131%; in the experiment with A549/ATCC NSCLC, 111%; with 786-0 renal, 110%; with COLO 205 colon, 112%.
Take `Nc1nc(N)c2c(n1)NC(c1sc(Cl)nc1Cl)CC(c1ccc3c(c1)OCO3)=N2` (stereo not given): the growth with NCI-H23 lung is 39.9%; with NCI-H226 lung, 82.7%; with NCI-H322M lung, 72.6%; in the experiment with HOP-62 NSCLC it was 34.5%; in the experiment on NCI-H460 lung it was 13.2%; in the experiment on HOP-92 NSCLC, 56%. For the same compound, the growth with NCI-H522 lung is -28.3% (active); in the experiment on A549/ATCC NSCLC, 36.4%; in the experiment on 786-0 renal it was 38.1%; in the experiment with COLO 205 colon, 7.12% (active).
For `CCn1c(CN2CCN(Cc3ccccc3)CC2)nc2cc(NC(=O)c3cccs3)ccc21`, the growth in the experiment with NCI-H23 lung was -39% (active); in the experiment with NCI-H226 lung, -35.5% (active); with NCI-H322M lung, -69% (active); with HOP-62 NSCLC, -81.6% (active); with NCI-H460 lung it was -69.9% (active); in the experiment with HOP-92 NSCLC, -72.3% (active). The growth was -64.4% (active) in the experiment with NCI-H522 lung, -72.9% (active) with A549/ATCC NSCLC, -67.8% (active) with 786-0 renal and -91.3% (active) in the experiment on COLO 205 colon.
With `COc1cc(/C=C/C(=O)c2ccc(NC(=O)CSc3nnc(-c4ccc(Cl)cc4)n3-c3ccccc3)cc2)cc(OC)c1OC`, the growth in the experiment with NCI-H23 lung is 55.9%; in the experiment with NCI-H226 lung, 82%; with NCI-H322M lung it was 96.5%; in the experiment on HOP-62 NSCLC, 96.5%; in the experiment with NCI-H460 lung it was 80%; in the experiment with HOP-92 NSCLC, 97.9%. For the same compound, the growth in the experiment on NCI-H522 lung is 63.8%; with A549/ATCC NSCLC it was 69.8%; with 786-0 renal, 79%; in the experiment on COLO 205 colon, 79.8%.
On to `c1ccc2c(c1)cnc1ccccc12`, for which the growth in the experiment with NCI-H23 lung was 102%; in the experiment with NCI-H226 lung, 111%; in the experiment with NCI-H322M lung it was 103%; in the experiment on HOP-62 NSCLC it was 102%; with NCI-H460 lung, 110%; in the experiment on HOP-92 NSCLC, 99.5%. The growth with NCI-H522 lung is 81.6%; in the experiment on A549/ATCC NSCLC, 93.7%; with 786-0 renal it was 92.6%; in the experiment with COLO 205 colon it was 129%.
On to `COc1ccc2[nH]c(C(=O)OCc3ccc4c(Br)cc(Br)c(O)c4n3)cc2c1`, for which the growth in the experiment with NCI-H23 lung is -62.4% (active); in the experiment with NCI-H226 lung it was -64.7% (active); in the experiment with NCI-H322M lung, 43.1%; in the experiment with HOP-62 NSCLC it was 7.47% (active); in the experiment with NCI-H460 lung it was -75.1% (active); in the experiment with HOP-92 NSCLC, -59.8% (active). The growth in the experiment with NCI-H522 lung was -68% (active); in the experiment with A549/ATCC NSCLC, -10.2% (active); with 786-0 renal, -81.8% (active); in the experiment on COLO 205 colon, -80.2% (active).
Take `COc1cc(C(=O)/C=C/c2cn(-c3ccccc3)nc2-c2cccc(Nc3ccnc4cc(Cl)ccc34)c2)cc(OC)c1OC`: the growth in the experiment on NCI-H23 lung was 100%; in the experiment on NCI-H226 lung, 98.1%; in the experiment on NCI-H322M lung, 88.1%; with HOP-62 NSCLC, 78.2%; with NCI-H460 lung, 90.5%; in the experiment with HOP-92 NSCLC, 73.3%. Besides, the growth was 106% with NCI-H522 lung, 91.5% with A549/ATCC NSCLC, 89% in the experiment on 786-0 renal and 88.9% in the experiment with COLO 205 colon.
In the case of `CCN(CC)CCNc1c(C)cc(CO)c(Cl)c1C`, the growth with NCI-H23 lung is 102%; in the experiment on NCI-H226 lung, -23.6% (active); in the experiment on NCI-H322M lung it was 110%; with HOP-62 NSCLC it was 113%; in the experiment with NCI-H460 lung, 98.9%; with HOP-92 NSCLC, 109%. Further, the growth was 104% in the experiment on NCI-H522 lung, 84.5% in the experiment on A549/ATCC NSCLC, 103% in the experiment with 786-0 renal and 85.2% in the experiment on COLO 205 colon.
Regarding `CC1=NOCC(=O)N1`, the growth with NCI-H23 lung was 106%; in the experiment with NCI-H226 lung, 102%; in the experiment with NCI-H322M lung, 111%; with HOP-62 NSCLC, 105%; in the experiment on NCI-H460 lung, 107%; with HOP-92 NSCLC it was 96%. The growth in the experiment with NCI-H522 lung was 92.8%; in the experiment on A549/ATCC NSCLC, 89.7%; in the experiment with 786-0 renal, 101%; in the experiment on COLO 205 colon it was 108%.
As for `CC[C@H](Nc1nc(N)nc(C2CC2)c1C#N)c1nc2cccc(NCc3ccc(C(=O)NO)cc3)c2c(=O)n1-c1ccccc1`, the growth in the experiment with NCI-H23 lung was -14.8% (active); in the experiment with NCI-H226 lung it was -21.9% (active); in the experiment on NCI-H322M lung it was 21.3%; with HOP-62 NSCLC, 5.11% (active); with NCI-H460 lung, -15.1% (active); in the experiment on HOP-92 NSCLC, -14% (active). Moreover, the growth with NCI-H522 lung was -29.6% (active); in the experiment with A549/ATCC NSCLC, -30.6% (active); in the experiment on 786-0 renal it was -9.68% (active); in the experiment on COLO 205 colon, -17.8% (active).
Take `COc1cc2c(cc1C)NC(=O)/C2=C\c1c[nH]c2ccccc12`: the growth in the experiment with NCI-H23 lung was 79.9%; in the experiment on NCI-H226 lung, 84%; in the experiment with NCI-H322M lung it was 65.8%; in the experiment with HOP-62 NSCLC, 75.2%; in the experiment on NCI-H460 lung, 40.6%; with HOP-92 NSCLC, 50.1%. Moreover, the growth is 54.7% in the experiment on NCI-H522 lung, 52.5% in the experiment on A549/ATCC NSCLC, 65.4% with 786-0 renal and 91.1% in the experiment with COLO 205 colon.
As for `Cc1ccc2cc3c(NC(=O)c4cccnc4)nn(C)c3nc2c1`, the growth with NCI-H23 lung was 90%; in the experiment on NCI-H226 lung it was 85.3%; in the experiment with NCI-H322M lung it was 89.4%; in the experiment on HOP-62 NSCLC, 101%; in the experiment with NCI-H460 lung it was 98.2%; in the experiment with HOP-92 NSCLC, 81.5%. Besides, the growth with NCI-H522 lung was 67.1%; in the experiment with A549/ATCC NSCLC, 95.7%; with 786-0 renal it was 98.6%; in the experiment with COLO 205 colon it was 85.5%.
